The whole screen tested about 4,300 compounds, of which about 60 (1%) were called active.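 How the source made its calls: active means inhibition of labelled peptide binding to the formyl peptide receptor of at least 65%; inactive means the rest.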 Only a selection was taken, and actives are over-represented in it overall.

fMet-Leu-Phe receptor (Homo sapiens), sequence (P21462 whole entry, looked up): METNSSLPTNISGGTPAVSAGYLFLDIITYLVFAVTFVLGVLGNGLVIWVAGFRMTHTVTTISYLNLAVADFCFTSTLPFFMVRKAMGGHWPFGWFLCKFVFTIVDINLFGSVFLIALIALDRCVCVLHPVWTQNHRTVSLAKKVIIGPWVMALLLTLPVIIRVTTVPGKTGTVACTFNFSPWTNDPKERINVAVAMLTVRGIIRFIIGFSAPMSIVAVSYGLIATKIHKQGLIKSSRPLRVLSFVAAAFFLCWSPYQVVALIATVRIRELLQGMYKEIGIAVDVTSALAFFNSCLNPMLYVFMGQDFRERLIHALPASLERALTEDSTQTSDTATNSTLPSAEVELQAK

The test has as its target fMet-Leu-Phe receptor (Homo sapiens) (UniProt P21462). In words: FPR binders displacing fluorescent formyl peptide, primary screen, U937-FPR cells, fMLFK-FITC, flow cytometry (AID 362).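 On inhibition: plate controls were buffer control wells for no effect and unlabeled fMLFF blocking peptide for full effect; higher means less cell fluorescence so more probe displaced.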 Particulars: fMLFK-FITC displacement; hits give high values, concentration not given here. (Flow cytometry measures light scatter and fluorescence of single cells or particles in a stream.)
One may read the inhibition as the relative decrease from the control value, in per cent. On to `CC(C)(C)c1cc(NS(=O)(=O)c2ccc([N+](=O)[O-])cc2)cc(C(C)(C)C)c1O`, for which the inhibition is 68% (active).

Take `COc1ccccc1C1/C(=C(\O)c2ccc(F)cc2)C(=O)C(=O)N1CCCCCC(=O)O` (configuration not stated): the inhibition is 11.2% (inactive). Then `CCCOc1cc(OCCC)c2c3c(c(=O)oc2c1)CCCC3`, with 7.1% (inactive); and `CCCOC(=O)c1c(NC(=O)C2CCCCC2C(=O)O)sc2c1CCC(C)C2` (configuration not stated), with 23.4% (inactive).

Take `CCCCOc1cc(OCCCC)c2c3c(c(=O)oc2c1)CCC3`: the inhibition was 92.8% (active).

`CCOc1ccc(C2C(C#N)=C(N)OC3=C2C(=O)CC(C)(C)C3)cc1` (configuration not stated): the inhibition is 15.2% (inactive). On to `CC(C)C(C(=O)O)N1C(=O)/C(=C/c2ccccn2)SC1=S` (configuration not stated), for which the inhibition is 90.2% (active).

As for `CCCCCCc1cc2c3c(c(=O)oc2cc1OCC(C)=O)CCC3`, the inhibition was 5.4% (inactive). Regarding `CCCc1cc2c(=O)c(-c3ccc(C(=O)OCC)o3)c(C(=O)OCC)oc2cc1OC`, the inhibition was 7.1% (inactive). For the compound `CCOc1cc(C2C(C(=O)OC3CCCCCC3)=C(C)NC3=C2C(=O)CCC3)cc([N+](=O)[O-])c1O` (configuration not stated), the inhibition is 66.4% (active). As for `O=C(O)c1cccc(N2C(=O)C3C4CCC(C4)C3C2=O)c1` (configuration not stated), the inhibition is 31.6% (inactive). Then `CC1(C)CC(=O)C2=C(C1)c1c(ccc3ccccc13)NC2c1cc([N+](=O)[O-])ccc1N1CCOCC1` (configuration not stated), with 71.9% (active); and `CCN(C(=O)c1cccc(F)c1)c1ccc(C(O)(C(=O)OC)C(F)(F)F)cc1` (configuration not stated), with 85.1% (active). Turning to `CCCOCCOC(=O)C1=C(C)NC2=C(C(=O)C(C(=O)OC)C(C)C2)C1c1ccc(C)o1` (configuration not stated), the inhibition is 53.7% (inactive). Then `CCOc1cc2c(C(=O)O)cn(CC(C)C)c(=O)c2cc1OCC`, with 70% (active); and `CCOc1cc(C2C(C(=O)OC3CCCC3)=C(C)NC3=C2C(=O)C(C(=O)OC)C(C)C3)ccc1O` (configuration not stated), with 15.5% (inactive). To `CCCOc1ccc(C2NC(=O)NC(C)=C2C(=O)OCC(C)CCC)cc1` (configuration not stated) belongs “inactive”; to `CCN(CCCNC(=O)Cn1cnc2sc(C)c(S(=O)(=O)N3CCC(C)CC3)c2c1=O)c1cccc(C)c1`, “inactive”.

`CCOC(=O)C(O)(c1ccc(N(CC)C(=O)c2cccc(F)c2)cc1)C(F)(F)F` (configuration not stated): the inhibition is 27.9% (inactive). Then `COc1ccc(C2/C(=C(/O)c3ccc(Cl)cc3)C(=O)C(=O)N2CC(C)C)c(OC)c1` (configuration not stated), with 31.1% (inactive). Consider `CCOc1cc(C2Nc3c(ccc4ccccc34)C3=C2CCCC3=O)cc(Br)c1O` (configuration not stated), for which the inhibition entry was “inactive”. Then `CCC(C)C(Nc1ncnc2sc3c(c12)CCC3)C(=O)O` (configuration not stated), with 0.8% (inactive); and `CCOc1cc2c(C(=O)N3CCN(c4ccccn4)CC3)cn(CC(C)C)c(=O)c2cc1OCC`, with 3.9% (inactive); and `CC(C)c1nnc(NC(=O)C(C(C)C)N2C(=O)c3ccccc3C2=O)s1` (configuration not stated), with 36.6% (inactive). Regarding `CC1(C)CC(=O)C2=C(C1)Nc1[nH]n(-c3ccccc3)c(=O)c1C2c1ccccc1F` (configuration not stated), the inhibition is 55.8% (inactive). Then `CCOC(=O)c1cc2c(=O)n3ccccc3nc2n(CC(C)C)c1=NC(=O)c1ccc(C(F)(F)F)cc1`, with “inactive”.

Take `CCN(Cc1ccccc1)Cc1c(O)ccc2c(=O)c(Oc3ccc(OC)cc3)c(C(F)(F)F)oc12`: the inhibition result is “inactive”. To `COc1c(O)ccc(C2Nc3ccc4ccccc4c3C3=C2C(=O)CC(C)(C)C3)c1[N+](=O)[O-]` (configuration not stated) belongs 15.3% (inactive); to `CCOC(=O)C1C(c2cccc([N+](=O)[O-])c2)NC(=O)NC1(O)C(F)(F)F` (configuration not stated), “inactive”. Consider `CCCc1cc2c(=O)c(-c3nc(C)cs3)coc2cc1OC(C)=O`, for which the inhibition entry is “inactive”.

As for `COc1ccc(N(CC(=O)N2CC3CC(C2)c2cccc(=O)n2C3)S(=O)(=O)c2c(C)noc2C)cc1` (configuration not stated), the inhibition entry is “inactive”. To `O=C(NC1(C(F)(F)F)C(=O)Nc2c1c(=O)[nH]c(=O)n2-c1ccc(F)cc1)c1ccccc1Cl` (configuration not stated) belongs 11% (inactive); to `CCCCCC(=O)Oc1cccc(N2C(=O)C3C4CCC(C4)C3C2=O)c1` (configuration not stated), “inactive”; to `CC1(C)CC(=O)C(C(C2=C(O)CC(C)(C)CC2=O)c2cccc(O)c2O)C(=O)C1` (configuration not stated), 57% (inactive). Then `N#CC1=C(SCC(=O)Nc2ccc(Cl)cc2)NC(=O)C(C#N)C12CCCCC2` (configuration not stated), with 52.1% (inactive); and `CCCN(CCC)Cc1c(O)ccc2c(=O)c(Oc3ccc(OC)cc3)c(C(F)(F)F)oc12`, with “inactive”; and `CCOc1ccccc1C(=O)NC1(C(F)(F)F)C(=O)Nc2c1c(=O)[nH]c(=O)n2-c1ccccc1` (configuration not stated), with 63.1% (inactive). To `COCCOC(=O)C1=C(C)NC2=C(C(=O)C(C(=O)OC)C(C)C2)C1c1cccc(O)c1` (configuration not stated) belongs 4.6% (inactive).

`CN(C)c1ccc(C(c2cc(C(C)(C)C)c(O)c(C(C)(C)C)c2)N2CCOCC2)cc1` (configuration not stated): the inhibition was 29.2% (inactive). Then `CCOCCOC(=O)C1=C(C)NC2=C(C(=O)C(C(=O)OC)C(C)C2)C1c1ccc(OC)c(O)c1` (configuration not stated), with 23.5% (inactive); and `COC(=O)C1C(=O)C2=C(CC1C)NC(C)=C(C(=O)OCCOC(C)C)C2c1ccc(N(C)C)cc1` (configuration not stated), with 79.4% (active). As to `O=C(NCCCN1CCC(Cc2ccccc2)CC1)C1CCC(CNS(=O)(=O)c2ccccc2)CC1` (configuration not stated), the inhibition entry is “inactive”. Regarding `CC1=C(C)C/S(=N\S(=O)(=O)c2ccccc2)N(S(=O)(=O)c2ccccc2)C1` (configuration not stated), the inhibition was 103% (active). To `CCCc1cc(=O)oc2cc(OC(C)=O)ccc12` belongs 17.6% (inactive); to `COc1ccc(N2C(=O)C3C4C=CC(C4)C3C2=O)cc1OC` (configuration not stated), “inactive”. To `CCOc1ccc(CCNC(=O)c2cn(CC(C)C)c(=O)c3cc(OC)c(OC)cc23)cc1OCC` belongs “inactive”; to `CC1(C)CC(=O)C(C(c2ccco2)C2C(=O)CC(C)(C)CC2=O)C(=O)C1`, 30.9% (inactive); to `CCOC(=O)C1CCC(CN(Cc2cccc(Br)c2)S(=O)(=O)c2cccc(C(F)(F)F)c2)CC1` (configuration not stated), “inactive”. Then `CCOC(=O)c1c(-c2ccc(C)cc2C)csc1NC(=O)C1CCCCC1C(=O)O` (configuration not stated), with 94.2% (active); and `COc1ccc(CNC(=O)CCCCCn2c(SCC(=O)NCC3CCCO3)nc3cc4c(cc3c2=O)OCO4)cc1` (configuration not stated), with 2.8% (inactive); and `COc1ccc(C2C(C(=O)OC3CCCCC3)=C(C)NC3=C2C(=O)CC(c2ccc(Cl)cc2)C3)cc1OC` (configuration not stated), with 77.5% (active). Consider `CCOC(=O)C1=C(C)C2C3C(=O)N(c4cccc5ccccc45)C(=O)C3C1(C)C1C(=O)N(c3cccc4ccccc34)C(=O)C21` (configuration not stated), for which the inhibition was 13.4% (inactive). Then `CC(C)C(C(=O)O)n1c(O)c(C2=c3ccccc3=NC2=O)sc1=S` (configuration not stated), with 106% (active); and `COc1ccc(C2/C(=C(/O)c3ccc(C)cc3)C(=O)C(=O)N2CC(C)C)c(OC)c1` (configuration not stated), with 52.9% (inactive).

For `CCOCCOC(=O)C1=C(C)NC2=C(C(=O)C(C(=O)OC)C(C)C2)C1c1ccc(N(C)C)cc1` (configuration not stated), the inhibition was 31.5% (inactive). To `O=C(CCCN1C(=O)c2cccc3cccc(c23)C1=O)N1CCC(CN2C(=O)c3cccc4cccc(c34)C2=O)CC1` belongs “inactive”; to `COC(=O)C1C(=O)C2=C(CC1C)NC(C)=C(C(=O)OCCOC(C)C)C2c1ccc(OC)cc1` (configuration not stated), 76.1% (active). To `COc1ccc(OC)c(C2/C(=C(\O)c3ccc(F)cc3)C(=O)C(=O)N2CCCCCC(=O)O)c1` (configuration not stated) belongs 84.5% (active); to `CCC(C)C(NC(=O)C(CC(=O)OCc1ccccc1)NC(=O)OC(C)(C)C)C(=O)NC(Cc1ccccc1)C(N)=O` (configuration not stated), “inactive”. To `COc1cccc(C(=O)Oc2ccc(C3C4=C(CC(C)(C)CC4=O)OC4=C3C(=O)CC(C)(C)C4)cc2OC)c1` belongs “inactive”. On to `CC(C)Cn1cc(C(=O)N2CCN(C(=O)c3ccco3)CC2)c2c3ccccc3n(C)c2c1=O`, for which the inhibition is 4% (inactive). Then `COc1cc(C2C(C(=O)OC3CCCCCC3)=C(C)NC3=C2C(=O)CCC3)cc([N+](=O)[O-])c1O` (configuration not stated), with 69.7% (active); and `CCOC(=O)CSc1nc2ccccc2c(=O)n1CC1CCC(C(=O)NCCc2ccccc2)CC1` (configuration not stated), with “inactive”; and `O=c1oc2cc(O)ccc2c2c1CCCC2`, with “inactive”. Take `CCCOCCOC(=O)C1=C(C)NC2=C(C(=O)C(C(=O)OC)C(C)C2)C1c1ccc(N(C)C)cc1` (configuration not stated): the inhibition is 78.6% (active).

As to `O=C(CSc1nc2ccccc2c(=O)n1CC1CCC(C(=O)NCc2ccccc2Cl)CC1)NC1CCCC1` (configuration not stated), the inhibition was 4.5% (inactive). Then `CCCN(CCC)Cc1c(O)ccc2c(=O)c(Oc3cc(C)cc(C)c3)c(C(F)(F)F)oc12`, with 17.9% (inactive); and `COC(=O)c1c(-c2cc(C)ccc2C)csc1NC(=O)C1CCCCC1C(=O)O` (configuration not stated), with 40.4% (inactive); and `Cc1sc(NC(=O)C2C3CCC(C3)C2C(=O)O)c(C(N)=O)c1-c1ccc(C(C)(C)C)cc1` (configuration not stated), with 82% (active). On to `COc1ccccc1-c1c(C(F)(F)F)oc2cc(OC(=O)C(C)C)ccc2c1=O`, for which the inhibition was 92% (active).

As for `CCCN(CCC)CCNC(=O)c1cn(CC(C)C)c(=O)c2cc(OC)c(OC)cc12`, the inhibition entry is “inactive”. Then `N#CC1=C(SCC(=O)Nc2ccc(F)cc2)NC(=O)C(C#N)C12CCCCC2` (configuration not stated), with 15.5% (inactive). Then `CC(C)(C)c1cc(NS(=O)(=O)c2ccccc2[N+](=O)[O-])cc(C(C)(C)C)c1O`, with 9.2% (inactive); and `CCOc1cc(C2C3=C(CC(C)(C)CC3=O)OC3=C2C(=O)CC(C)(C)C3)ccc1OC(=O)c1cccc(OC)c1`, with “inactive”. To `C=C(C)Cn1c(SCC(=O)c2ccccc2)nc2c(c1=O)C1(CCCC1)Cc1ccccc1-2` belongs “inactive”; to `CCc1cc2c(=O)c(Oc3ccccc3)c(C(F)(F)F)oc2cc1OC`, “inactive”; to `COc1ccc(C(=O)COC(=O)C(CC(C)C)N2C(=O)c3ccccc3C2=O)cc1` (configuration not stated), “inactive”.

For the compound `CCOc1ccc(C2C(C(=O)OCCOC(C)C)=C(C)NC3=C2C(=O)C(C(=O)OC)C(C)C3)cc1` (configuration not stated), the inhibition was 39.6% (inactive). Regarding `O=S(=O)(NC1CCCCCCC1)c1cccc2nsnc12`, the inhibition entry was “inactive”. To `COc1ccc(C2C(C(=O)OC3CCCC3)=C(C)NC3=C2C(=O)CCC3)c(OC)c1OC` (configuration not stated) belongs “inactive”; to `CC(C)CCn1c(CN2CCN(C(c3ccccc3)c3ccccc3)CC2)nc2c1c(=O)n(C)c(=O)n2C`, “inactive”; to `O=C(CSc1nc(-c2ccccc2)nc2c1CCCC2)N1CCOCC1`, “inactive”. To `COc1ccc(C(C2C(=O)CC(C)(C)CC2=O)C2C(=O)CC(C)(C)CC2=O)cc1COCC(F)(F)F` belongs 34.1% (inactive). Take `COc1cc(C2C(C(=O)OC3CCCC3)=C(C)NC3=C2C(=O)CC(c2ccc(Cl)cc2)C3)ccc1OC(C)=O` (configuration not stated): the inhibition was 8.8% (inactive). With `CC1(C)CC(=O)C2=C(C1)Nc1ncnn1C2c1ccc(OCc2ccccc2)cc1` (configuration not stated), the inhibition was 7.5% (inactive). For `COc1cc2c(C(=O)N(C)c3cccc(Cl)c3)cn(CC(C)C)c(=O)c2cc1OC`, the inhibition entry was “inactive”. To `CCOC(=O)C(CC)Oc1ccc2c3c(c(=O)oc2c1C)CCC3` (configuration not stated) belongs “inactive”.

(Values after PubChem BioAssay AID362 (NMMLSC, 2006).)
